Results reported in PubChem BioAssay (EPA / NIEHS).
Where “and” joins values, the source holds several entries; their conditions need not be identical. Identical values can stand only once. Calls of active or inactive are those of the source. Rule for the calls: active = hit-call score of the fitted dose curve at least 0.9, where 1 is the maximum; inactive = score below 0.9.

Legend:
[1] = read-out: Thrombomodulin, THBD (gene 7056); experiment: BSK_CASM3C_Thrombomodulin: BioMAP Diversity Plus: CASM3C Assay for Thrombomodulin Biomarker Activity (AID 2283051); conditions: primary human coronary artery smooth muscle cells; actives raise or lower the signal;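 note: thrombomodulin protein level measured by ELISA 24 h after dosing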
[2] = read-out: Tissue Factor, F3 (gene 2152); experiment: BSK_CASM3C_TissueFactor: BioMAP Diversity Plus: CASM3C Assay for Tissue Factor Biomarker Activity (AID 2283052); conditions: primary human coronary artery smooth muscle cells; actives raise or lower the signal;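 note: cell surface tissue factor protein level read by ELISA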
[3] = read-out: Interferon-gamma inducible Protein 10 (IP10), CXCL10 (gene 3627); experiment: BSK_hDFCGF_IP10: BioMAP Diversity Plus: hDFCGF Assay for Interferon-gamma inducible Protein 10 (IP10) Biomarker Activity (AID 2283053); conditions: primary human foreskin fibroblasts; actives raise or lower the signal
Outline: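 Chemical-treated human skin fibroblasts (primary) were sampled at 24 h for IP-10 by ELISA. Both increases and decreases relative to DMSO were scored.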

[4] = read-out: Urokinase-type plasminogen activator receptor (uPAR), PLAUR (gene 5329); experiment: BSK_CASM3C_uPAR: BioMAP Diversity Plus: CASM3C Assay for Urokinase-type plasminogen activator receptor (uPAR) Biomarker Activity (AID 2283054); conditions: primary human coronary artery smooth muscle cells; actives raise or lower the signal;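 note: cell-surface uPAR protein level quantified by ELISA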
[5] = read-out: Vascular cell adhesion molecule 1 (VCAM1), VCAM1 (gene 7412); experiment: BSK_CASM3C_VCAM1: BioMAP Diversity Plus: CASM3C Assay for Vascular cell adhesion molecule 1 (VCAM1) Biomarker Activity (AID 2283055); conditions: primary human coronary artery smooth muscle cells; actives raise or lower the signal;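 note: VCAM-1 protein level quantified by ELISA on the cells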
[6] = read-out: Epidermal growth factor receptor (EGFR), EGFR (gene 1956); experiment: BSK_hDFCGF_EGFR: BioMAP Diversity Plus: hDFCGF Assay for Epidermal growth factor receptor (EGFR) Biomarker Activity (AID 2283057); conditions: primary human foreskin fibroblasts; actives raise or lower the signal
Outline: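 Cell-based multiplexed assay in primary human foreskin fibroblasts. EGFR is read by ELISA 24 h after treatment and compared with DMSO controls.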

[7] = read-out: Interleukin-8 (IL8), CXCL8 (gene 3576); experiment: BSK_hDFCGF_IL8: BioMAP Diversity Plus: hDFCGF Assay for Interleukin-8 (IL8) Biomarker Activity (AID 2283058); conditions: primary human foreskin fibroblasts; actives raise or lower the signal
Outline: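 IL-8 levels from compound-treated primary human fibroblasts were read by ELISA at 24 h, with DMSO serving as baseline for bidirectional fitting.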

[8] = BSK_hDFCGF_Proliferation: Cell Proliferation Assessment in the BioMAP Diversity Plus: hDFCGF Assay (AID 2283059); conditions: primary human foreskin fibroblasts;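 note: curves fitted for both rise and fall of signal versus DMSO baseline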
Outline: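 Steps: dose primary human dermal fibroblasts (foreskin); […] fix in 10% TCA; stain with 0.1% SRB; read 560 nm; fit gain or loss of signal against DMSO.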

[9] = read-out: Macrophage colony-stimulating factor (MCSF), CSF1 (gene 1435); experiment: BSK_hDFCGF_MCSF: BioMAP Diversity Plus: hDFCGF Assay for Macrophage colony-stimulating factor (MCSF) Biomarker Activity (AID 2283060); conditions: primary human foreskin fibroblasts; actives raise or lower the signal
Outline: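 M-CSF levels, determined by ELISA, are taken at 24 h after dosing human skin fibroblasts. Responses in either direction are fitted with DMSO serving as the baseline.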

SMILES	outcome [1]	outcome [2]	outcome [3]	outcome [4]	outcome [5]	outcome [6]	outcome [7]	outcome [8]	outcome [9]	AC50 [2]	AC50 [4]	AC50 [5]	AC50 [8]	AC50 [3]	AC50 [9]	AC50 [1]	AC50 [6]	AC50 [7]
C=C(C)[C@H]1CC=C(C)C(=O)C1	inactive	inactive	inactive	inactive	inactive	inactive	inactive	inactive	inactive									
CCCCCC(C=O)=Cc1ccccc1	inactive		inactive			inactive	inactive		inactive	20 µM (active)	39.3 µM (active)	31.2 µM (active)	31.4 µM (active)					
CC=Cc1ccc(OCC)c(O)c1	inactive	inactive	inactive	inactive	inactive	inactive	inactive	inactive	inactive									
c1ccc2cc(Nc3ccc(Nc4ccc5ccccc5c4)cc3)ccc2c1	inactive	inactive	inactive	inactive	inactive	inactive	inactive	inactive	inactive									
O=C(Nc1ccc2c(O)c(N=Nc3ccc(N=Nc4ccc(S(=O)(=O)O)cc4)cc3)c(S(=O)(=O)O)cc2c1)c1ccccc1	inactive	inactive		inactive	inactive	inactive	inactive	inactive						25.5 µM (active) and 36.2 µM (active)	30.8 µM (active) and 29.3 µM (active)			
CN(C)C(=S)SC(=S)N(C)C		inactive		inactive								19.9 µM (active)	30.2 µM (active)	35.1 µM (active)	31.4 µM (active)	4.02 µM (active)	19.9 µM (active)	39.1 µM (active)
C=C(C)C(=O)OCC(CC)(COC(=O)C(=C)C)COC(=O)C(=C)C	inactive			inactive	inactive		inactive			8.08 µM (active)			26.5 µM (active)	33.8 µM (active)	23.4 µM (active)		31.7 µM (active)	
C1=CC2C3C=CC(C3)C2C1 (stereo unspecified)	inactive	inactive	inactive	inactive	inactive	inactive	inactive	inactive	inactive									
Oc1c(Cl)cc(Cl)c(Cl)c1Cc1c(O)c(Cl)cc(Cl)c1Cl	inactive					inactive				1.73 µM (active)	1.97 µM (active)	9.96 µM (active)	0.113 µM (active)	2.82 µM (active)	1.58 µM (active)			3.96 µM (active)
CCCCN(CCCC)C(=O)N(CCCC)CCCC	inactive					inactive	inactive			11.7 µM (active)	20 µM (active)	12.8 µM (active)	3.96 µM (active)	11.1 µM (active)	9.49 µM (active)			
CS(=O)(=O)c1ccc(C2=C(c3ccccc3)C(=O)OC2)cc1	inactive	inactive	inactive	inactive	inactive	inactive	inactive	inactive	inactive									
CC(C)(N=C=O)c1cccc(C(C)(C)N=C=O)c1	inactive	inactive	inactive	inactive	inactive	inactive	inactive		inactive				29.9 µM (active)					
c1ccc(CCc2ccccc2)cc1	inactive					inactive	inactive			20 µM (active)	31.9 µM (active)	37.6 µM (active)	13.8 µM (active)	34.1 µM (active)	30.5 µM (active)			
COc1ccc(OC)c(N=Nc2c(O)ccc3ccccc23)c1	inactive	inactive		inactive		inactive	inactive					20 µM (active)	10.2 µM (active)	3.71 µM (active)	5.74 µM (active)			
CCCCCCCCCCCCCCCC(=O)OC/C=C(C)/C=C/C=C(C)/C=C/C1=C(C)CCCC1(C)C	inactive	inactive	inactive	inactive		inactive	inactive					0.0326 µM (active)	27.7 µM (active)		24.7 µM (active)			
C=C(C)C(=O)OCCOCCOCCOCCOC(=O)C(=C)C	inactive	inactive	inactive	inactive	inactive	inactive	inactive	inactive	inactive									
O=C1c2ccccc2C(=O)c2c(O)ccc(O)c21	inactive	inactive	inactive			inactive	inactive				4.99 µM (active)	5.44 µM (active)	3.14 µM (active)		1.38 µM (active)			
CC1(C)C2=CCCC(C)(C)[C@]23CC[C@H]1C3	inactive					inactive	inactive			30.9 µM (active)	20 µM (active)	30.8 µM (active)	8.84 µM (active)	34.9 µM (active)	30.2 µM (active)			
CC(C=O)Cc1ccc(C(C)(C)C)cc1 (stereo unspecified)	inactive		inactive				inactive			20 µM (active)	33.7 µM (active)	27.3 µM (active)	29.1 µM (active)		29.5 µM (active)		32.1 µM (active)	
CCCCOC(=O)CCCCCCCC(=O)OCCCC	inactive	inactive	inactive	inactive	inactive	inactive	inactive	inactive	inactive									
CCC(C)c1cc([N+](=O)[O-])cc([N+](=O)[O-])c1OC(=O)OC(C)C (stereo unspecified)						inactive				12.1 µM (active)	24.3 µM (active)	32.1 µM (active)	4.37 µM (active)	8.25 µM (active)	6.2 µM (active)	36.8 µM (active)		13.4 µM (active)
COc1cc(Cl)c(OC)cc1N	inactive	inactive	inactive	inactive	inactive	inactive	inactive	inactive	inactive									
CC(=O)C1(C)CC2=C(CCCC2(C)C)CC1C (stereo unspecified)	inactive									11.6 µM (active)	12.3 µM (active)	11.4 µM (active)	10.6 µM (active)	13.8 µM (active)	10.9 µM (active)		6.8 µM (active)	31.7 µM (active)
O=CN1CCOCC1	inactive	inactive	inactive	inactive	inactive	inactive	inactive	inactive	inactive									
